In all, about 2,100 compounds went through this assay and about 650 (31%) were called active. Not shown: some 16% with an inconclusive outcome. Calls follow the shape of the dose curve; as a rule, active = well fitted inhibition curve with a large enough effect; inconclusive = small, poorly fitted or top-dose-only effect; inactive = flat fitted curve, though single readings scatter. This is one part of the list.
assay: qHTS for inhibitors of Vif-A3G interactions: Cherry picks; conditions: HeLa A3G-eYFP + Vif (tagged APOBEC3G with the HIV-1 protein that degrades it), 24 h; Potency: eYFP fluorescence increase; series mostly up to 36.9 µM; also: nearly all actives have a fitted effect of over 80% in size
Excerpt: The recent discovery and characterization of host restriction factors, which provide a potent defense to invading retroviruses, has provided new targets for antiviral drug development. APOBEC3G (A3G) and APOBEC3F (A3F) are potent cytidine deaminases that block HIV-1 replication; HIV-1 expresses the Vif protein, which counteracts A3G and A3F by binding to them and inducing their proteasomal degradation. The Vif-A3G and Vif-A3F interactions provide two potential targets for development of small molecules which can interfere with the ability of Vif to degrade A3G or A3F. […] To identify inhibitors that can interfere with Vif mediated degradation of A3G and A3F, we have developed Hela cell lines that stably express A3G or A3F tagged with eYFP at the C-terminal end (A3G-eYFP or A3F-eYFP, respectively) and Vif. In the absence of an inhibitor, Vif induces degradation of A3G-eYFP and A3F-eYFP, and the cells are not fluorescent. In the presence of an inhibitor, it is expected that Vif will be unable to degrade A3G-eYFP and/or A3F-eYFP, resulting in an increase in yellow fluorescence. In this assay, Vif A3G was screened against the cherry picks ordered from the MLSMR. NIH Chemical Genomics Center [NCGC] NIH Molecular Libraries Probe Centers Network [MLPCN] MLPCN Grant: MH093245 Assay Submitter (PI): Vinay Pathak, National Cancer Institute
A3G-Vif cells were harvested from T225 flask and resuspended in phenol free OPTI-MEM medium with 5% FBS. Then 5 uL of 140,000 cells/mL resuspended cells was dispensed into each well of low base Aurora COC 1,536-well plates (black walled, clear bottom) using a Multidrop Combi dispenser. After overnight culture at 37 deg C with 5% CO2, a total of 23 nL of compounds at 5 selected concentrations from the NPC or positive control (2 mM stock of MG132) in DMSO was transferred to each well of the assay plate using a pintool (Kalypsys, San Diego, CA), and the plates were further incubated at 37 deg C with 5% CO2 for 24 hours. After that, the plates were measured on Acumen Explorer (TTP Lab Tech). The fluorescence was detected by 488 nm/Ex and […].
Potency is read from the fitted curve at half-maximal effect.

Potency, inactive:
O=C(NN=Cc1c(O)ccc2ccccc12)c1ccc2c(c1)OCO2
N#CC1=C(N)C(C#N)(C#N)[C@H](c2ccoc2)[C@H]2CN(Cc3ccccc3)CC=C12
Cc1ccc(NC(=S)N/N=C2\CCCCC2C)cc1 (stereo unspecified)
O=C(Oc1ccc(Cl)c2cccnc12)c1ccco1
Cc1sc2ncnc(SCC(=O)NC(C)(C)C)c2c1C
COc1ccc(-c2n[nH]c3c2CN(C(=O)c2ccc(OC)c(OC)c2)CC3)cc1
CCOc1ccccc1N1CC(c2nc3ccccc3n2Cc2c(C)cc(C)cc2C)CC1=O (stereo unspecified)
O=C(Nc1ncc(Cc2ccc(SC(F)F)cc2)s1)c1ccccc1
NC(=S)N/N=C\c1ccc(-c2cccc(Cl)c2Cl)o1
Cc1ccc(C(=O)Nc2sc(Cc3ccc4c(c3)OCO4)c(C)c2C(N)=O)cc1
CCOC(=O)c1ccc(NC(=O)Cn2ncc(Cl)c(Cl)c2=O)cc1
COc1cccc(NC(=O)c2sc3nc(C)c(C(=O)Nc4ccc(C)cc4C)c(-c4ccco4)c3c2N)c1
CCCC(=O)NC(c1ccc(OC)cc1)c1c(O)ccc2ccccc12 (stereo unspecified)
Cc1ccc(-n2c(=O)c3ccc(C(=O)NCc4ccccc4Cl)cc3n(CC(=O)Nc3cccc(Cl)c3)c2=O)cc1
COc1ccccc1N(C)S(=O)(=O)c1ccc(C(=O)OCC(=O)N2CCC2)cc1
COc1ccc(S(=O)(=O)Nc2cccc(-c3ccc4nncn4n3)c2)cc1
COc1ccccc1OCC(=O)NNC(=O)Nc1ccc(Cl)cc1
Cc1cc(C)n(-c2nc3c(c(=O)[nH]c(=O)n3C)n2CC(O)COc2ccc(Cl)cc2Cl)n1 (stereo unspecified)
CC(=O)Nc1ccc(-c2ccnc3c2CC(C(=O)Nc2cccc(N(C)C)c2)O3)cc1 (stereo unspecified)
Cc1cccc(Cn2c(=O)n(CCCC(=O)NCc3ccco3)c(=O)c3ccccc32)c1
COc1ccccc1NC1=NC(c2ccc(Cl)cc2)N=C(N)N1 (stereo unspecified)
COc1nc(-c2ccccc2)cc(-c2ccc3c(c2)OCO3)c1C#N
O=C(Nc1ncccn1)c1ccc([N+](=O)[O-])o1
COc1ccc(CNCC(=O)Nc2ccccc2-n2cccc2)cc1
COc1cc(/C=C/C(C)=NNc2ccccc2)ccc1O
COc1ccccc1NC(=O)c1oc2ccccc2c1NC(=O)c1cccc(OC)c1OC
O=C(O)c1ccc(N/N=C/C(Br)=C/c2ccccc2)cc1
Cc1ccc(-c2nc(SCCOc3ccccc3C)n3[nH]c(=O)cc3n2)cc1
Cc1ccc(-c2csc(NC3OC(=O)c4ccccc43)n2)cc1 (stereo unspecified)
C/C(CC(=O)NCc1ccc(Cl)cc1)=N\NC(=O)COc1ccc(C)cc1Br
CC(=O)n1cc(/C=N/NC(=O)c2sc(C)nc2C)c2ccccc21
O=C(/C=C/c1cccs1)NCc1ccc2c(c1)OCO2
O=C(Nc1nc(-c2ccccn2)cs1)C1CCCC1
CCOC(=O)c1cnc(-n2nc(C)cc2C)nc1NNc1nc(-c2ccccc2)cc(-c2ccccc2)n1
COc1ccc(C(=O)Nc2sc3c(c2C#N)CCN(C(C)=O)C3)cc1
COc1ccc(C2C(C#N)=C(N)Oc3cc(N)ccc32)cc1OC (stereo unspecified)
O=C1NC(c2ccc(Br)cc2)Nc2ccccc21 (stereo unspecified)
Cc1ccc(/C=N/NC(=O)c2nc3nc(C)cc(C)n3n2)cc1
CC(C)(C)n1ncc2c(=O)n(CC(=O)NCc3ccc(F)cc3)cnc21
Cc1ccc(-c2cc(C(=O)N/N=C/c3c[nH]c4ccccc34)[nH]n2)cc1
COc1ccc(-c2nc3cnccn3c2NC2CCCCC2)cc1-c1cccc(Cl)c1
CCOCCC(=O)Nc1ccc2c(c1)c(=O)n(C)n2C/C=C/c1ccccc1
COc1cc(/C=N/Nc2cc(C)nc(NS(=O)(=O)c3ccccc3)n2)ccc1O
N#C/C(=C\c1ccc(Cl)cc1)c1nc2ncccc2[nH]1
COC(=O)C1=C(C)N(Cc2ccco2)C(=O)/C1=C\c1ccc([N+](=O)[O-])cc1
COc1cc(/C=C2\COC/C(=C\c3cc(OC)c(OC)c(OC)c3)C2=O)cc(OC)c1OC
COc1cc(C2C(C#N)=C(N)Oc3cc(O)ccc32)cc2c1OCO2 (stereo unspecified)
N#C/C(=C/c1ccc2c(c1)OCO2)C(=O)Nc1ccc(O)cc1
COc1cc(OC)c(/C=C/c2ccnc3ccccc23)c(OC)c1
COC(=O)CCS(=O)(=O)c1nc(-c2ccccc2)cc(C(F)(F)F)n1
FC(F)(F)c1ccccc1NC(=S)NN=C1CCCCCC1
Fc1cccc(Cc2c(-c3ccco3)nc3ccc(Br)cn23)c1
COc1cccc(OCc2nc3ncc(Br)cc3[nH]2)c1
Cc1cc(NC(=O)Nc2nnc(N(C)Cc3ccccc3)s2)ccc1Br
N#CC1=C(N)Oc2cc(N)ccc2C1c1cccc(F)c1 (stereo unspecified)
COc1ccc(N=c2oc3ccc(OC)cc3cc2-c2nc3ccccc3[nH]2)cc1
O=C(N/N=C/c1ccc([N+](=O)[O-])o1)c1cn2ccc3ccccc3c2n1

Potency, active:
CC(C)OC(=O)c1c2c(n3ccccc13)C(=O)c1ccccc1C2=O 10.3 µM
CC(=O)Nc1sc2c(c1-c1nc3ccccc3s1)CCN(C(C)C)C2 18.4 µM
COc1ccccc1N1N=C(c2ccc([N+](=O)[O-])cc2)CC1c1ccccc1 (stereo unspecified) 1.4 µM
CN(C)S(=O)(=O)c1ccc2c(c1)/C(=C/c1cc3c([nH]1)CCCC3)C(=O)N2 2.23 µM
CCOC(=O)/C=c1/s/c(=C/c2ccc3cc(OC)ccc3c2)c(=O)n1CC(=O)NCC1CCCO1 (stereo unspecified) 18.4 µM
Cc1ccc(-c2cn3nc(-c4ccccc4)c(-c4ccccc4)nc3n2)cc1 20.6 µM
CCN(CC)c1nc2ccccc2nc1C(C#N)C(=O)NCCc1ccccc1 (stereo unspecified) 3.66 µM
Cc1ccc(-c2nc3sc(C#N)c(N)n3c(=O)c2C#N)cc1 18.4 µM
C=CCN1C(=O)/C(=C2/Sc3ccc(OC)cc3N2CC)SC1=S 14.6 µM
CN1/C(=C\C=C2/SC(=S)NC2=O)C(C)(C)c2ccccc21 2.5 µM
CN(C)c1ccc(/C=C/c2ccnc3ccccc23)c(N)c1 18.4 µM
CCCN1C(=O)S/C(=C\c2ccc(N3CCOCC3)o2)C1=O 4.44 µM
Cc1ccc(NC(=O)/C=C/c2ccc([N+](=O)[O-])s2)cc1 7.31 µM
Cc1ccc(N=Cc2c(O)n(-c3nccs3)c(=O)c3ccccc23)c(C)c1 16.4 µM
CN1CCCc2cc(/C=C/c3ccnc4ccccc34)ccc21 5.17 µM
CCCN1CCc2c(sc(NC(=O)c3ccc(S(=O)(=O)N(C)c4ccccc4)cc3)c2C(N)=O)C1 16.4 µM
Cc1c(N2C(=O)/C(=C/c3ccc(N(C)C)cc3)N(C)C2=S)c(=O)n(-c2ccccc2)n1C 18.4 µM
COc1ccc(C(=O)c2sc3nc4c(c(C(F)(F)F)c3c2N)CN(C(C)=O)CC4)cc1OC 18.4 µM
CC(=O)Nc1sc(/C(C#N)=C\c2cccc(Cl)c2)nc1-c1ccc(C)cc1 8.2 µM
CN(C)c1ccc(/C=C/c2ccnc3cc(Cl)ccc23)cc1 13 µM
COc1cccc(C(=O)c2sc3nc(-c4ccccc4)cc(C(F)(F)F)c3c2N)c1 1.64 µM
Cc1nonc1NC(=O)CSc1nc2c(C)cccc2cc1C#N 18.4 µM
CCNc1cc(N2CCN(C3CCCCC3)CC2)c2noc3c2c1C(=O)c1ccccc1-3 16.4 µM
Nc1ccc(/C=C/c2cc(Cl)nc3ccccc23)cc1 20.6 µM
Nc1c(C(=O)Nc2nccs2)sc2nc(-c3cccs3)cc(C(F)(F)F)c12 14 µM
N#Cc1c(C(F)(F)F)cc(-c2ccccc2)nc1SCc1nc(N)nc(N2CCOCC2)n1 8.2 µM
CN1C(=O)/C(=C\c2ccc(N(C)C)cc2)OC1=S 4.98 µM
COc1cc(Cl)c(C)cc1Nc1nc2ccccc2nc1NS(=O)(=O)c1ccccc1 16.4 µM
COc1ccc(NC(=O)CSc2ccc3c4c(cccc24)C(=O)c2ccccc2-3)cc1 7.31 µM
O=C1c2ccccc2C(=O)c2c(/C=C/N3CCCCC3)ccnc21 18.4 µM
O=C(C[n+]1cccc2cc(Cl)ccc21)c1ccc(I)cc1 20.6 µM
CC(=O)Nc1ccc(C2=CC(=O)C[C@H](c3ccc(Cl)cc3)C2)cc1 18.4 µM
CN(C)c1ccc(C=Cc2nccc3ccccc23)cc1 17.7 µM
Fc1ccc(-c2cnn3c(-c4cccs4)ccnc23)cc1 12.5 µM
N#Cc1ccc(/C=C\c2nccc3c2[nH]c2ccccc23)cc1 14 µM
COc1ccc(NC(=O)c2sc3nc(-c4cccnc4)ccc3c2N)cc1OC 3.66 µM
COc1ccc2c(C)cc(SCC(=O)N3CCOCC3)nc2c1 18.4 µM
CN(C)c1ccc(/C=C2\Cc3ccccc3C2=O)cc1 3.26 µM
COc1ccc(/C=C2\C(=O)NC(=S)N2C(=O)c2ccc(F)cc2)cc1 8.2 µM
N#CC1=C(N)Oc2cc(N)ccc2C1c1ccc(F)cc1F (stereo unspecified) 18.4 µM
COc1ccc2nc3ccccc3nc2c1NC(=O)c1ccc(Br)cc1 14.6 µM
N#Cc1cccc(NC(=O)CSc2ccc3c4c(cccc24)C(=O)c2ccccc2-3)c1 6.51 µM
CCOC(=O)c1ccc(/C=C2/C=C(c3ccccc3)N(c3ccc(Cl)c(C(=O)O)c3)C2=O)cc1 20.6 µM
O=c1oc2cc(O)ccc2cc1-c1nc(-c2ccc(Cl)c(Cl)c2)cs1 1.84 µM

— PubChem BioAssay AID651812 (National Center for Advancing Translational Sciences (NCATS), 2012)
